# Experimental data from ChEMBL document CHEMBL1961873, “Compounds: GSK PKIS; Assays: Nanosyn kinase panel” (2012).
# Where “and” joins values, the source holds several entries; their conditions need not be identical. Identical values can stand only once.
# Target: Serine/threonine-protein kinase MARK2 (Homo sapiens) (UniProt Q7KZI7)
# Details: at 0.1 µM
# 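Also: mean percent inhibition of PAR-1Balpha kinase activity, reported from the GSK PKIS screen.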
# Serine/threonine-protein kinase MARK2 (Homo sapiens), sequence (Q7KZI7 whole entry): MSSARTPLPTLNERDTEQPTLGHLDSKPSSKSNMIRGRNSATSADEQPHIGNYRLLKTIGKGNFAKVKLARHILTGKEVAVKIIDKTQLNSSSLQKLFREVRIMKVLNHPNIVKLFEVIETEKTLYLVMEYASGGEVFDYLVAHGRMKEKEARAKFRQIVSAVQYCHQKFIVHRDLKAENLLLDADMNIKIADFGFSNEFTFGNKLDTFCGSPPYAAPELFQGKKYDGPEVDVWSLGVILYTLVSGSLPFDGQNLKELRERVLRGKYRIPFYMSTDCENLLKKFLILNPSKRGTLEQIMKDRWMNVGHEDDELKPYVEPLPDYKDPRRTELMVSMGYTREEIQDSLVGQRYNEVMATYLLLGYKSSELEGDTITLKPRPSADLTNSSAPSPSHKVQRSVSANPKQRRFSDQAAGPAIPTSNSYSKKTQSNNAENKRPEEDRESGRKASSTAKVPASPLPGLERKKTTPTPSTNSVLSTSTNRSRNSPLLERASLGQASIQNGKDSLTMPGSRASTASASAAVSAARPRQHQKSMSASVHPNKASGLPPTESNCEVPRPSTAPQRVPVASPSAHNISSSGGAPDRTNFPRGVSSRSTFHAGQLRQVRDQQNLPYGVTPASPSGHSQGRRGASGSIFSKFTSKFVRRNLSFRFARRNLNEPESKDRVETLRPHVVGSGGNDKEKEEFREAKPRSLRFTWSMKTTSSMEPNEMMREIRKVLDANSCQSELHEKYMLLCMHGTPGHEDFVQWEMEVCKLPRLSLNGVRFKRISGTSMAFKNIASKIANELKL
row,SMILES,inhibition
1,Cc1c2ccc(N(C)c3ccnc(Nc4cccc(S(N)(=O)=O)c4)n3)cc2nn1C,1.14%
2,Cc1ccc(-c2cc3c(NC(=O)C4CC4)ncnc3o2)cc1,1.3%
3,CN(C)CCNC(=O)Nc1ccc(N(C)c2ccnc(Nc3ccc(CS(C)(=O)=O)cc3)n2)cc1,2.5%
4,CCS(=O)(=O)c1ccc(OC)c(Nc2ncc(-c3cccc(F)c3)o2)c1,2.49%
5,CC(C)c1ccc(-c2cc(-c3c[nH]nc3-c3ccccn3)ccn2)cc1,-2.82%
6,c1ccc(-c2n[nH]cc2-c2ccnc(-c3ccc(OCCn4ccnc4)cc3)c2)nc1,-0.46%
7,COc1ccc(Nc2ncc(-c3ccccc3)o2)cc1OC,1.48%
8,Cc1cc(O)cc(C)c1/C=C/c1cncc(C(N)=O)c1,0.97%
9,CC1=C(C(=O)Nc2ccc3[nH]nc(C)c3c2)C(c2ccc(C(F)(F)F)cc2)CC(=O)N1 (stereo unspecified),0.75%
10,NS(=O)(=O)c1cccc(N/C=C2\C(=O)Nc3ccccc32)c1,2.99%
11,Fc1ccc(Nc2nccc(-c3c(-c4ccc(C(F)(F)F)cc4)nn4ncccc34)n2)cc1F,-0.1%
12,COc1cc2c(cc1Nc1nc(Nc3cccc(F)c3C(N)=O)c3cc[nH]c3n1)N(C(=O)CN1CCN(C(C)C)CC1)CC2,0.26%
13,O=C(O[C@H]1CN[C@H](C#Cc2cc3ncnc(Nc4ccc5c(ccn5Cc5cc(F)ccc5F)c4)c3s2)C1)N1CCOCC1,0.88%
14,CCN1CCC(C(=O)Nc2n[nH]c3nnc(-c4cccc(F)c4F)cc23)CC1,-2.48%
15,N#Cc1cccc(Nc2ncc(-c3ccccc3)o2)c1,-0.17%
16,CS(=O)(=O)CCNCc1ccoc1-c1ccc2ncnc(Nc3ccc(OCc4ccccc4)cc3)c2c1,-1.43%

row,SMILES,inhibition
1,COc1cccc(-n2ncc3c(N/N=C/c4ccc(C(=O)NCCN(C)C)cc4)ncnc32)c1,1.55%
2,COc1cc(N2CCN(C(C)C)CC2)ccc1Nc1nc(Nc2cccc3ncccc23)c2cc[nH]c2n1,-0.66%
3,NS(=O)(=O)c1ccc(N/N=C2\C(=O)Nc3ccc(C(=O)NCc4ccncc4)cc32)cc1,0.88%
4,CCn1c(-c2nonc2N)nc2cncc(C(=O)NCCNC)c21,-0.85%
5,COC(=O)Nc1nc2cc(Oc3ccc(NC(=O)Nc4ccccc4)cc3)ccc2[nH]1,0.31%
6,COc1cc(Nc2ncc(-c3ccccc3)o2)cc(OC)c1,-1.15%
7,COc1ccc(-c2nn3ncccc3c2-c2ccnc(Nc3ccc(F)c(F)c3)n2)cc1,0.52%
8,COc1c(C(N)=O)cc(-c2ccc(Cl)cc2)cc1-c1ccc(S(N)(=O)=O)cc1,1.8%
9,Nc1ncnc2occ(-c3ccc(NC(=O)Nc4cc(C(F)(F)F)ccc4F)cc3)c12,-0.86% and -0.02%
10,CC1=C(C(=O)Nc2ccc3[nH]ncc3c2)C(c2ccc(F)cc2)N=C(c2ccc(C(F)(F)F)nc2)N1 (stereo unspecified),-1.01%
11,CN1CCN(Cc2ccc(-c3cc4ncnc(Nc5ccc(OCc6cccc(F)c6)c(Cl)c5)c4s3)o2)CC1,0.8% and 0.26%
12,N#Cc1ccc2c(-c3ccnc(NC4CC4)n3)c(-c3ccc(F)cc3)nn2c1,-0.15%
13,CNC(=O)c1ncccc1Nc1nc(Nc2cc3c(cc2OC)CCCN3C(=O)CN(C)C)nc2[nH]ccc12,2.14%
14,Nc1nccc(-c2c(-c3ccc(F)cc3)ncn2C2CCNCC2)n1,0.15% and 0.08%
15,c1cnn2ncc(-c3ccnc(NCCCN4CCOCC4)n3)c2c1,-1.43%
